From ChEMBL document CHEMBL4513216, “Probing the Open Global Health Chemical Diversity Library for Multistage-Active Starting Points for Next-Generation Antimalarials” (ACS Infect Dis, 2020) come the findings set out here.

SMILES strings stand for the structures. In all, about 69,000 compounds went through this assay and about 8,600 (12%) showed an effect of 50% or more. For the sample, strong results were picked, then their nearest neighbours and some compounds at random.

The test deals with Plasmodium berghei. As to the kind of experiment: Screen against P. berghei liver stage (PbLuc), transformed with Luciferase, at 10uM. The class given is functional, HepG2. As to conditions: tested at 10 uM.
In the case of `COCc1cccc(S(=O)(=O)NCc2cnn(C)c2C)c1`, the INHIBITION came out at -25.8%.

Consider `Cc1cccc(CNC(=O)CC2CCN(Cc3ccccn3)CC2)n1`, for which the INHIBITION is listed as 18.3%.

`CNC(=O)CCS(=O)(=O)Cc1cc(Cl)c2c(c1)OCCO2`: the INHIBITION came out at 15.3%.

In the case of `CC(Cn1cncn1)NCCN1CCc2ccccc2C1` (stereo not given), the INHIBITION was found to be 45.1%.

For `CC(C)N(CCO)C(=O)C1CCC(=O)N(CCc2ccc(Cl)cc2)C1` (stereo not given), the INHIBITION is recorded as 26.6%.

In the case of `Cn1cc(-c2ncc(C(=O)NCCCn3ccccc3=O)s2)cn1`, the INHIBITION was 44.9%.

With `CN(Cc1cccc(-n2cccn2)c1)C(=O)c1ccnc(N)c1`, the INHIBITION is recorded as 21.2%.

Regarding `COc1ccc(C(=O)NCC(c2cccn2C)N2CCN(C)CC2)cc1` (stereo not given), the INHIBITION was 6.83%.

On to `CN(C)c1ccc(CN2CCC(C(O)Cc3ccccc3)CC2)cn1` (stereo not given), for which the INHIBITION is on record as -42.8%.

`CSCCC1c2nc[nH]c2CCN1Cc1[nH]c2ccc(F)cc2c1C` (stereo not given): the INHIBITION is 17.9%.

As for `Cc1cc(NCCSc2nccn2C)n2nc(C)c(C)c2n1`, the INHIBITION was 24.7%.

Turning to `Cc1nc(CN2CCCC(c3nc(C)n4c(C)c(C)sc34)C2)co1` (stereo not given), the INHIBITION was 19.6%.

For the compound `Cc1nn(CCNS(=O)(=O)c2ccccc2)c(C)c1Cl`, the INHIBITION is on record as 48.3%.

Consider `Cc1nn(C)c(N2CCOCC2)c1CNC(C(N)=O)c1ccccc1` (stereo not given), for which the INHIBITION was found to be -32.4%.

Turning to `O=C(c1cccc2c1OCO2)N1CCCC(n2cccn2)C1` (stereo not given), the INHIBITION amounted to 28.5%.

In the case of `CCCNC(=O)CN1CCN(c2nc(CC)ns2)CC1`, the INHIBITION is on record as -23.2%.

Consider `CCN1CCN(C2CCN(C(C(N)=O)c3ccccc3)CC2)C1=O` (stereo not given), for which the INHIBITION turned out to be 61.1%.

`CC(C)C[C@H](NC(=O)Nc1ccc(F)c(Cl)c1)C(=O)O`: the INHIBITION worked out at 47.1%.

`CC(Cn1cncn1)NCc1csc2c1CCCC2` (stereo not given): the INHIBITION came out at 51.1%.

Regarding `NC(=O)C(Nc1ccc(Cl)cc1)c1ccc(F)cc1` (stereo not given), the INHIBITION is on record as 4.81%.

Take `O=C(c1cscn1)N1CC[C@@H]2[C@@H]1CCN2CC1CCOCC1`: the INHIBITION is -41%.

Consider `Cc1cccc(CN2CCCC2c2cccc(Nc3nccs3)n2)c1` (stereo not given), for which the INHIBITION worked out at 72%.

In the case of `CC1(C(=O)NCCc2ccc(F)cc2)CCOCC1`, the INHIBITION was found to be 54%.

For `Cn1cnc(S(=O)(=O)N2C[C@H]3CC[C@@H](C2)N(Cc2ccccn2)C3)c1`, the INHIBITION stood at 20.9%.

Take `COCCNC(=O)c1cc(C(C)C)nc(N2CCCCC2)n1`: the INHIBITION is listed as 52.4%.

On to `O=C1NCCN1C1CCN(CCOc2ccccc2Cl)CC1`, for which the INHIBITION is 22.6%.

For `Cc1cnn(C2CN(c3nc(-c4ccncc4)nc4c3CCC4)C2)c1`, the INHIBITION is on record as 44.3%.

Take `c1ccc(-c2cc(CNCCN3CCOCC3)c3nnnn3c2)cc1`: the INHIBITION is reported as 5.11%.

Take `Cc1nn(C)c2c(=O)n(C)c(NCC3CCCO3)nc12` (stereo not given): the INHIBITION is on record as 49.1%.

Consider `O=C(COc1ccccc1)NCC1CCN(Cc2ccsc2)CC1`, for which the INHIBITION is on record as 27%.

In the case of `CCN(C)c1ncnc2c1CCN(C(=O)NCc1cccnc1)CC2`, the INHIBITION is on record as -75.9%.

For the compound `Cc1ccc(N2CCc3ncnc(C4CC4)c3CC2)nn1`, the INHIBITION stood at 58.4%.

On to `O=C(C1CCOCC1)N1CCC2(CCN(Cc3nccs3)CC2)CC1`, for which the INHIBITION is listed as 18.3%.

Consider `CC(C)N(C)C(=O)C1CCN(Cc2cc3c(cc2O)CCC3)CC1`, for which the INHIBITION is given as 33.6%.

As for `O=C(C1CCCC1)N1CCn2c(nnc2C2CCCNC2)C1` (stereo not given), the INHIBITION was found to be -1.45%.

On to `Cc1ccc(C(=O)N2C[C@@H]3CC[C@H]2CN(S(=O)(=O)N(C)C)C3)c(O)c1`, for which the INHIBITION was determined as 24.7%.

For the compound `CN(C)CCN1CC[C@@H]2O[C@@H](COCC(=O)N3CCCC3)CC[C@@H]21`, the INHIBITION was 29%.

For `Cn1cc(C2CCCN2C(=O)Cn2c(=O)oc3ccccc32)cn1` (stereo not given), the INHIBITION worked out at -19.1%.

For the compound `O=C(O)[C@@H]1CN(C2CCCCC2)C[C@H]1C1CC1`, the INHIBITION was 9.34%.

For the compound `Cc1cc(NC(=O)CN2CCCC2Cn2nc(C)nc2C)n(C)n1` (stereo not given), the INHIBITION is 38.8%.

With `Cc1nc2[nH]cnc(NCCN3CCCC3)c-2n1`, the INHIBITION is 29.7%.

Regarding `Cn1cnc2c1CCN(CC(=O)NC1CCCCNC1=O)C2` (stereo not given), the INHIBITION is -7.72%.

Take `O=C([C@H]1COC[C@H]2CN(C3CCCC3)C[C@H]21)N1CCOCC1`: the INHIBITION worked out at 74.7%.

Consider `COc1cc(NC(=O)N(C)C(C2CC2)C2CC2)ncn1`, for which the INHIBITION is given as 88.4%.

For the compound `Cc1cccnc1CC(C)Nc1nc(N)nc2c1CCNC2` (stereo not given), the INHIBITION is recorded as 65.7%.

For `CCc1nc(NCCn2cccn2)c2c(n1)c(C)nn2C`, the INHIBITION stood at 19.3%.

As to `CC(NC(=O)Nc1ccc(-n2cncn2)cc1)C(=O)NC(C)(C)C` (stereo not given), the INHIBITION was 41.4%.

As for `O=C(NCCOc1ccccc1)Nc1cc(C(F)(F)F)c[nH]c1=O`, the INHIBITION was 9.895%.

Take `CCn1cc2c(n1)CN(Cc1cnn(C)c1)CC2COCC1CC1` (stereo not given): the INHIBITION is 63.7%.

Turning to `COCCCN1CC2(CCN(C(=O)Cc3csc(C)n3)CC2)CC1=O`, the INHIBITION was -44.8%.

`Cc1nc(CN2CCCC(c3cc(C(N)=O)[nH]n3)C2)oc1C` (stereo not given): the INHIBITION is -0.113%.

With `Cc1nn(C)c(C)c1-c1cnc(C2CCCN(S(C)(=O)=O)C2)cn1` (stereo not given), the INHIBITION amounted to -6.92%.

As to `CN1CCNC(Cc2ccc(-c3ccccc3)cc2)C1=O` (stereo not given), the INHIBITION is given as 23.2%.

In the case of `Cc1csc(CN2CCC[C@]3(C[C@@H](OCC4CC4)CO3)C2)n1`, the INHIBITION is reported as 35.6%.

Consider `N#Cc1nccnc1N1CCC(OCCCc2ccccc2)C1` (stereo not given), for which the INHIBITION is reported as 72.3%.
